The record followed here is PubChem BioAssay AID1566 (Sanford-Burnham Center for Chemical Genomics, 2009).

Where “and” joins values, the source holds several entries; their conditions need not be identical. Equal entries are not always repeated. The campaign covered roughly 290,000 compounds. About 1,800 (0.62%) were called active. Cut-off read from the data, not from the text of the source: active = inhibition above about 50%; inactive = the rest. Shown is part of a subset that was picked to be rich in actives.

A word on the inhibition: it is the drop in the measured response relative to a control, in per cent.

A short description of the experiment: inhibition of NOD2-driven NF-kB reporter – cell-based, luminescence, uHTS, HEK293 (AID 1566). As to conditions: HEK293 NOD2/NF-kB luciferase reporter, at 4 µM, stronger effect = higher value. A general note: In a reporter assay the amount or activity of a reporter protein is the signal.
Regarding `CCOc1ccc(-c2nc3n(c(=O)c2C#N)CCS3)cc1`, the inhibition is -0.8% (inactive). As to `Cc1occc1-c1nnc(SCC(=O)O)n1-c1ccccc1`, the inhibition was -13.8% (inactive). As for `CCC(CC)COC(=O)C1=C(C)NC(=O)NC1c1cc(OC)ccc1OC` (stereo unspecified), the inhibition is -2% (inactive).

On to `O=C1NCC(CN(c2ccccc2)c2ccccc2)O1` (stereo unspecified), for which the inhibition is 14.1% (inactive). Take `COc1ccc(/C=N/N2C(=O)CSC2=S)cc1`: the inhibition is -23.8% (inactive). For `Nc1ccc2c(c1)OC1(CCCCC1)O2`, the inhibition was 13.4% (inactive). On to `CCC(C)(C)C1CCC2(CC1)NC(=O)N(CC(=O)N(C)CC(=O)Nc1ccccc1C(F)(F)F)C2=O` (stereo unspecified), for which the inhibition was 52.8% (active).

For the molecule `O=S(=O)(c1ccc(F)cc1)N1CCN(Cc2ccccn2)CC1`, the inhibition is 8.3% (inactive). As to `CCn1c(SCC(=O)Nc2nc(-c3ccccc3)cs2)nnc1-c1ccccc1O`, the inhibition is 11.1% (inactive). On to `Cc1ccn2c(NC(=O)c3cccs3)c(-c3ccccc3)nc2c1`, for which the inhibition was 17.5% (inactive). On to `Cc1cc(N2CCN(c3nc(-c4ccccc4)cs3)CC2)c2ccccc2n1`, for which the inhibition was 26.2% (inactive). As for `CCOC(=O)c1sc2nc(C)nc(NCc3ccc(F)cc3)c2c1C`, the figure is 45.8% (inactive); as for `CCCCCCCCNc1ncnc2ccccc12`, 55.7% (active); as for `COc1ccc(-c2nsc3c(N4CCCC4)ncnc23)cc1`, -61.9% (inactive). With `CC(NCCS(=O)(=O)c1ccc(Cl)cc1)c1cccc(Cl)c1` (stereo unspecified), the inhibition was 54.1% (active). For the molecule `CC(C)CCOc1cccc(OCC(=O)Nc2ccncc2)c1`, the inhibition is 60% (active). As to `COc1ccc(C2C(C(=O)c3ccco3)=C(O)C(=O)N2CCCn2ccnc2)c(OC)c1` (stereo unspecified), the inhibition was -6.9% (inactive). On to `COc1ccccc1-c1nc(C#N)c(N2CCN(c3ccccc3)CC2)o1`, for which the inhibition was -1.7% (inactive). As to `Cc1nc(NCCc2ccc(S(N)(=O)=O)cc2)c2c(C)c(C)sc2n1`, the inhibition is 45.1% (inactive). With `O=C(CSc1ccc(Cl)cc1)N/N=C/c1ccc([N+](=O)[O-])o1`, the inhibition is 69.6% (active). Regarding `O=C(/C=C/c1cccc(Cl)c1)NCc1ccccc1`, the inhibition was 9.9% (inactive). As for `Cc1cc(NC(=O)CSc2nc3ccccc3c(=O)n2Cc2ccccc2)no1`, the inhibition was 9.6% (inactive).

For `CCOc1ccc(C(=O)CSCCC(=O)O)cc1`, the inhibition was 53.4% (active). As for `O=C(CSCCO)Nc1ccc(C2CCCCC2)cc1`, the figure is -8.8% (inactive). With `CN1/C(=C/C=C(/C#N)C(N)=O)C(C)(C)c2ccccc21`, the inhibition was -25.4% (inactive). For `Cc1ccc(-n2c(C)cc(C(=O)COc3cccnc3[N+](=O)[O-])c2C)cc1`, the inhibition is 30.3% (inactive). As to `CCc1sc(NC(C)=O)nc1-c1ccccc1`, the inhibition is -49.5% (inactive). Regarding `Oc1ccc(N=Nc2ccc3c(c2)OCO3)c2ccccc12`, the inhibition is 81.2% (active). As to `CC(C)(C)NS(=O)(=O)CC12CCC(CC1=O)C2(C)C` (stereo unspecified), the inhibition is 50.9% (active). `COC(=O)c1c(NC(=O)c2ccc(OC(C)C)cc2)sc2c1CC(C)(C)NC2(C)C`: the inhibition is 7.3% (inactive). On to `CC(C)(C)NC(=O)CSc1nc2scc(-c3ccccc3)c2c(=O)[nH]1`, for which the inhibition is 25.9% (inactive). Regarding `CC(Oc1ccccc1)C(=O)NC1=NCCS1` (stereo unspecified), the inhibition was -34.9% (inactive). In the case of `Cc1ccc(NC(=O)c2ccc3c(c2)OCCO3)cc1S(=O)(=O)Nc1cccc(Cl)c1`, the inhibition is 10.3% (inactive). On to `Cc1cccc(NC(=O)NCc2ccc3c(c2)cc(C)n3C)c1`, for which the inhibition was 10.6% (inactive). Regarding `CCc1ccc(-c2nnn(CCC(=O)OC)n2)cc1`, the inhibition is 54.4% (active).

Take `Cc1cc(C=C2C(=O)c3ccccc3C2=O)c(C)n1-c1cccc(C(=O)O)c1`: the inhibition is -11.1% (inactive). Take `COc1ccc(-c2nc3ccccc3n2Cc2ccccc2)cc1`: the inhibition is -2.8% (inactive). For `Cc1csc(NC(=O)c2c(O)c3c(n(CC(C)C)c2=O)CCCC3)n1`, the inhibition is 23.7% (inactive). As for `COCCCN=C1NN=C(c2cc(C)n(-c3ccccc3F)c2C)CS1`, the figure is -10.1% (inactive).

Take `COc1ccc(NC(=O)CSc2nc3nc(-c4cccs4)cc(C(F)(F)F)c3c(=O)[nH]2)c(OC)c1`: the inhibition is 22.2% (inactive). As to `Cc1nc2ccc(NC(=O)c3ccc(Cl)c(S(=O)(=O)N(C)c4ccccc4)c3)cc2s1`, the inhibition is 38.6% (inactive). For the molecule `O=C(O)c1ccc(N/N=C/c2ccc3c(c2)OCO3)cc1`, the inhibition was 66.8% (active). With `Cc1ccc(C(=O)CSc2ncnc3sc4c(c23)CCCC4)cc1`, the inhibition was 30.2% (inactive). In the case of `CC1=C(C)C(=O)C(N2CCOCC2)=CC1=O`, the inhibition was 12.8% (inactive).

Regarding `CN(c1cc(=O)n2ccccc2n1)C1CCCCC1`, the inhibition is -19.5% (inactive). As for `Cc1nn(-c2nc3ccccc3[nH]2)c(=O)c2ccccc12`, the figure is 87.2% (active). As to `Cc1cccc(-n2cc(C(=O)O)c(=O)cc2C)c1`, the inhibition is 1.7% (inactive). The value for `S=C(NCc1ccncc1)Nc1ccccc1` was 16.2% (inactive); that for `CC(=O)c1cccc(NC(=O)N2CCCCCC2)c1` was 6.3% (inactive); that for `Cc1[nH]n(-c2ccccc2)c(=O)c1-c1ccc(Cl)cc1` was -50.4% (inactive).

In the case of `COC(=O)C1CC(Cl)CN1c1ncc(C(F)(F)F)cc1Cl` (stereo unspecified), the inhibition is 17.1% (inactive). For `Fc1ccc2[nH]c3c(NCc4ccccc4)ncnc3c2c1`, the inhibition is 62.7% (active).

For the molecule `COc1ccc(C/C(C)=N/NC(=O)c2cccnc2)cc1`, the inhibition was -5.6% (inactive).

As to `CCN(CC)c1ccc(/C=N/Nc2nc3ccccc3[nH]2)c(O)c1`, the inhibition is -63.5% (inactive). As for `Nc1cc(S(=O)(=O)O)cc([N+](=O)[O-])c1O`, the figure is 8.2% (inactive); as for `COc1ccc(-c2nnc(SCC(=O)NC3CCCCC3)o2)cc1`, 6% (inactive). The value for `O=C(CNC(=O)c1ccc(Oc2ccccc2)cc1)OC1CCCCC1=O` (stereo unspecified) was 10.8% (inactive). `Cc1ccc(C)c(C(=O)CN2C(=O)c3ccccc3S2(=O)=O)c1`: the inhibition was -15% (inactive). On to `COc1ccccc1CCNC(=O)Nc1cccc([N+](=O)[O-])c1`, for which the inhibition is 13.6% (inactive). For `CCOC(=O)c1c(NC(=O)CSc2n[nH]c(-c3ccco3)n2)sc(C)c1C`, the inhibition was 11.6% (inactive). For the molecule `CC1CCc2c(sc3ncnc(N4CCOCC4)c23)C1` (stereo unspecified), the inhibition is 26% (inactive). As to `COC(=O)C(Cc1ccc(O)cc1)NC(=O)C(C)NC(=O)c1ccc(C(C)(C)C)cc1` (stereo unspecified), the inhibition was -9.1% (inactive). As for `Cc1ccccc1OCC(=O)Nc1ccc(C(=O)Nc2ccccc2C(=O)O)cc1`, the inhibition is 33.3% (inactive).

As to `Cc1cc(=O)oc2c(C)c(OC(C)C(=O)Nc3ccc(N4CCC(C)CC4)cc3)ccc12` (stereo unspecified), the inhibition was 3.4% (inactive). With `Cc1cc(/C=N/Nc2nc(N)ncc2[N+](=O)[O-])c(C)n1-c1cccc(C(F)(F)F)c1`, the inhibition is -78.1% (inactive). The value for `Cc1cc(/C=C2/C(=O)NN(c3ccccc3)C2=O)c(C)n1-c1cccc(O)c1` was -42.2% (inactive); that for `CC1CCN(C(=O)c2ccc(CS(=O)(=O)Cc3ccccc3)cc2)CC1` was 12.8% (inactive). On to `CCOC(=O)/C(C#N)=C1/SC(CC)C(=O)N1c1ccc(Br)cc1` (stereo unspecified), for which the inhibition is -8.1% (inactive).

Consider `O=C(N/N=C/c1ccccc1O)NC12CC3CC(CC(C3)C1)C2`, for which the inhibition was -29.5% (inactive). On to `Cc1cccc(C)c1N=C1C(=O)Nc2ccccc21`, for which the inhibition is 57.9% (active). Consider `Cc1cc(C2=NNC(=NC3CC3)SC2)c(C)n1-c1ccccc1F`, for which the inhibition is 88.9% (active).

For the molecule `Cc1oc(-c2ccc3c(c2)OCCO3)cc1C(=O)NCC(=O)O`, the inhibition is 18% (inactive). As for `Fc1ccc2c(Cl)c(-c3nnc(-c4cccs4)o3)sc2c1`, the inhibition was -112% (inactive). For the molecule `Cc1cc(NC(=O)CSc2nnc(CNC(=O)c3c(F)cccc3F)o2)no1`, the inhibition is -3.4% (inactive).

Turning to `O=S(=O)(Nc1nccs1)c1ccc(NCc2cc(Br)cc(Br)c2O)cc1`, the inhibition was 6.8% (inactive). Take `Cc1cccnc1NC(=O)c1cccc(S(=O)(=O)N2CCCc3ccccc32)c1`: the inhibition was 0.8% (inactive). Turning to `COc1ccccc1/C=N/NC(=O)c1sc(C)nc1C`, the inhibition was 6.4% (inactive). Turning to `O=C(Oc1ccc(Cl)c2cccnc12)c1cccc([N+](=O)[O-])c1`, the inhibition was 13.8% (inactive). On to `COc1ccc(Cc2nnc(SCc3ccc([N+](=O)[O-])cc3)o2)cc1`, for which the inhibition was 56.9% (active). The value for `COc1ccc(NC(=O)CN(c2ccc([N+](=O)[O-])cc2)S(=O)(=O)c2ccccc2)cc1` was -17.8% (inactive); that for `O=C(O)c1ccccc1C(=O)c1ccc(Oc2ccccc2)cc1` was -0.9% (inactive); that for `COc1cccc(OCCn2c(C)c(/C=N/n3cnnc3)c3ccccc32)c1` was 10.9% (inactive). On to `CC(NC(=O)C1CCCO1)c1ccccc1` (stereo unspecified), for which the inhibition is 3.6% (inactive).

On to `Cc1ccc(SCCN2CCN(CC(C)C)CCC2=O)cc1`, for which the inhibition is -18.4% (inactive). With `O=C(Nc1nc(-c2ccc(-c3ccccc3)cc2)cs1)c1cc([N+](=O)[O-])ccc1N1CCOCC1`, the inhibition was 6% (inactive). The value for `COc1ccc(NC(=S)NCCc2ccccc2)c(C)c1` was 1.7% (inactive).

In the case of `Cc1oc2ccc(OCc3cccc(Cl)c3)cc2c1C(=O)O`, the inhibition was 9.4% (inactive). `O=C(CCS(=O)(=O)c1ccccc1)NC12CC3CC(CC(C3)C1)C2`: the inhibition is -42.4% (inactive). The value for `O=C(Nc1ccc(Cl)cc1)c1ccncc1` was -5% (inactive). Regarding `NC(=O)c1cnn(-c2cc(Oc3ccccc3)ncn2)c1N`, the inhibition is -54.7% (inactive). On to `OCCN(CCO)CC(O)COc1ccc(Br)cc1` (stereo unspecified), for which the inhibition is 19% (inactive) and 15.4% (inactive). `CC(C)(C(N)=O)N1CCN(c2ncc(C(F)(F)F)cc2Cl)CC1`: the inhibition is 9.3% (inactive).

In the case of `CCOC(=O)c1sc2ccccc2c1OC(=O)c1ccccc1`, the inhibition was 27.7% (inactive).

On to `CC(=O)N1CCN(c2ccc(NC(=O)c3ccc(C(C)(C)C)cc3)cc2)CC1`, for which the inhibition was 3.5% (inactive). For `O=C(O)c1cccc(NC(=S)N/N=C/c2ccccc2OCc2ccc(Br)cc2)c1`, the inhibition is 0.3% (inactive). On to `CCOc1ccc(OCc2ccc(C(=O)N/N=C(\C)c3ccccn3)cc2)cc1`, for which the inhibition is 76.9% (active).
